MCL1-BIM inh: MCL1-BIM-BH3 interaction inhibition (human) | actives 0.68% (n = 320,000) | AID 2057 | inhibition, % at 10.9 µM | GST-MCL1 / FITC-Bim-BH3 fluorescence polarization;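 active = inhibition above the mean inhibition of all tested compounds plus 3 SD, set per campaign, cut at about 40% in these data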;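 also: 0% = DMSO wells and 100% = unlabeled Bim-BH3 peptide control; higher means more loss of mP so more displacement of Bim peptide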
GLD-1 RNA inh: GLD-1-TGE RNA interaction inhibition (C. elegans). Q17339. purified GLD-1 + fluorescein TGE RNA, fluorescence polarization. inhibition, % at 5.96 µM. actives 0.44% (n = 320,000). AID 2280;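 active = percent inhibition above a per-plate cutoff, the plate mean of test compounds plus 3 SD, cut at about 30% in these data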;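 also: 0% = DMSO wells with GLD-1 and probe and 100% = wells lacking GLD-1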
Target sequence (Q17339 whole entry, looked up): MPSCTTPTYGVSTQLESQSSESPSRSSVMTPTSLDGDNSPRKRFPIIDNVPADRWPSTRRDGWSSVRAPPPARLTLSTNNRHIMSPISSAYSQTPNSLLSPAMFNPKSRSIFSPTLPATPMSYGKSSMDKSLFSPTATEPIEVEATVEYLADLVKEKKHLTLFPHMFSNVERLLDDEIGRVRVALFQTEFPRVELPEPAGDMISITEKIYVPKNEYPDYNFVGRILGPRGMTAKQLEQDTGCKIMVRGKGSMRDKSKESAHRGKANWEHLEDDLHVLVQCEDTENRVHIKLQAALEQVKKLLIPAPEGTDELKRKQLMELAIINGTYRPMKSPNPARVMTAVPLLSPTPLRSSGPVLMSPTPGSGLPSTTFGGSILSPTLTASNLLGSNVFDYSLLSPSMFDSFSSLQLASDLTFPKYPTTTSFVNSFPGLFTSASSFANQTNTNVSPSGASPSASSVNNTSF
Mcl1-Noxa inh: disrupts binding of human Mcl-1 to Noxa peptide | inhibition, % at 21.7 µM | actives 1.5% (n = 220,000) | Q07820 | TR-FRET Mcl-1/Noxa peptide binding, 2 h;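 active = compounds that cut the protein-peptide binding signal by more than 50% relative to plate controls in a single-dose test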;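 also: His-tagged Mcl-1 with rhodamine Noxa BH3 peptide and terbium anti-His antibody; 0% = Mcl-1 plus Noxa peptide wells and 100% = peptide-only wells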
BCLXL inh: Bcl-xL (human) inhibition | GST-Bcl-xL / FITC-Bim BH3 peptide fluorescence polarization | inhibition, % at 10.9 µM | actives 0.7% (n = 320,000);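 active = inhibition above the mean of all tested compounds plus 3 SD, cutoff set per campaign, cut at about 30% in these data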;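 also: 0% = DMSO wells and 100% = unlabeled Bim-BH3 peptide competitor; inhibitors lower millipolarization by displacing the labeled peptide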
Mcl1-Bid inh: Mcl-1/Bid interaction inhibition | TR-FRET Mcl-1/Bid-Dy647 peptide binding, 1536-well | Q07820 | actives 0.97% (n = 220,000) | inhibition, % at 21.7 µM;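 active = compounds that cut the binding signal by more than half at the single screening dose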;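 also: His-tagged Mcl-1 with europium anti-His antibody binding Bid BH3 peptide; 0% = Mcl-1 plus peptide wells and 100% = peptide-only wells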
Bim-Mcl-1: human Bim-Mcl-1 interaction inhibition. actives 0.1% (n = 190,000). Bead-based flow cytometry, Bim peptide-Mcl-1 binding. Q07820. inhibition, % at 10 µM. AID 1009; in the data active = inhibition above about 40%;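 also: 0% = no compound tracer wells and 100% = peptide blocker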
BCLXL inh confirm: Bcl-xL (human) inhibition, MCL1 counter-screen confirmation | shares compounds with MCL1-BIM inh | GST-Bcl-xL / FITC-Bim BH3 peptide FP binding | inhibition, % at 10.9 µM | actives 54% (n = 1,700) | AID 2166;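 active = inhibition above a cutoff equal to the mean inhibition of all tested compounds plus 3 SD, cut at about 30% in these data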;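 also: 0% = DMSO wells and 100% = unlabeled Bim BH3 control peptide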
MCL1 inh confirm: MCL1-BIM-BH3 interaction inhibition, confirmation. shares compounds with MCL1-BIM inh. GST-MCL1 / FITC-Bim-BH3 fluorescence polarization. inhibition, % at 10.9 µM. actives 61% (n = 1,700). AID 2168;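 active = inhibition above the average of all tested compounds plus 3 SD, cut at about 40% in these data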;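 also: 0% = DMSO wells and 100% = unlabeled Bim-BH3 control peptide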
GLD1 RNA confirm: GLD-1 TGE RNA interaction inhibition, confirmation; actives 10% (n = 550); GLD-1/FL-TGE RNA fluorescence polarization, biochemical; AID 2459; inhibition, % at 5.96 µM; shares compounds with GLD-1 RNA inh;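 active = average inhibition across triplicates above the hit cutoff set in the primary screen, cut at about 32% in these data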;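 also: 0% = GLD-1 with RNA probe and DMSO and 100% = wells lacking GLD-1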
* = called active by the depositor; x = not tested or not shown; + = active, no number. Most compounds without a hit are left out; they make up all but 2.3% or so of the library.

SMILES	MCL1-BIM inh	GLD-1 RNA inh	Mcl1-Noxa inh	BCLXL inh	Mcl1-Bid inh	Bim-Mcl-1	BCLXL inh confirm	MCL1 inh confirm	GLD1 RNA confirm
CCN1C[C@]2(CO)CC[C@H](OC)[C@@]34C5C[C@H]6[C@H](OC)C5[C@](O)(C[C@H]6OC)[C@@](O)(C(OC)C23)[C@@H]14 (some centres not stated)	-1.5	1.8	x	-0.7	x	x	x	x	x
CN1C[C@H](CO)C=C2c3cccc4[nH]cc(c34)C[C@H]21	79.1*	63.6*	19.3	70.0*	-22.7	1.0	65.1*	86.7*	16.6
CC(C)[C@@]1(NC(=O)[C@@H]2C=C3c4cccc5[nH]cc(c45)C[C@H]3N(C)C2)O[C@@]2(O)[C@@H]3CCCN3C(=O)[C@H](Cc3ccccc3)N2C1=O	x	x	24.2	x	-9.3	5.0	x	x	x
COc1cc(OC)c(OC)cc1/C=C1/C(=O)NC(=O)N(Cc2ccccc2)C1=O	-17.9	-10.2	8.1	-16.9	-32.7	x	x	x	x
CC(=O)c1ccc2c(c1)C1C(Cl)C(Sc3ccccc3[N+](=O)[O-])CC1C(C(=O)O)N2 (configuration not stated)	63.7*	8.2	109.5*	28.4	41.6	-14.0	19.2	37.9	x
CC(C)NP(=O)(NC(C)C)OP(=O)(NC(C)C)NC(C)C	-2.2	4.2	x	5.7	x	x	x	x	x
Nc1cc2nc3ccccc3nc2cc1N	140.4*	36.0*	51.2*	95.6*	-55.3	x	+	+	60.6*
COc1cc2c(C(=O)N3CCN(C)CC3)c(C)n(C)c2cc1Br	42.0*	37.6*	6.0	39.8*	-1.8	-7.0	x	x	5.2
CCCNC(=O)N1[C@H]2CC[C@@H]1C(C(=O)OC)=C(c1ccc(F)cc1F)C2	5.7	-5.8	x	6.5	x	x	x	x	x
CN1Cc2c(c(C#N)c(N)n(C)c2=S)CC1(C)C	102.7*	46.1*	15.3	94.3*	-64.7	5.0	144.0*	184.6*	26.9
CCc1ccc(NC(=O)CCNC(=O)N2C[C@H]3C[C@@H](C2)c2cccc(=O)n2C3)cc1	-3.0	9.9	x	-3.0	x	x	x	x	x
O=C1NC(=O)N(c2ccccc2)C(=O)/C1=C/c1ccc(Sc2ccccc2)o1	15.2	-6.0	28.8	8.0	29.0	-2.0	x	x	x
COC(=O)[C@@]1(C#N)[C@@H]2C=CC(C(C)=O)=CN2[C@@H](C(N)=O)[C@@H]1c1ccc(F)cc1	81.4*	43.9*	4.8	72.2*	-36.4	x	149.0*	188.8*	97.3*
O=[As](O)(O)c1ccc(N=Nc2ccc(O)cc2)cc1	x	x	7.6	x	-18.8	x	x	x	x

Assay outcomes (PubChem)
